This note sets out measurements from PubChem BioAssay (Tox21).

A short description of assay [1]: qHTS assay for small molecules that induce genotoxicity in human embryonic kidney cells expressing luciferase-tagged ATAD5 (AID 651632). Note: nearly all actives have a fitted effect of over 15% in size. The essentials: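 HEK293T cells carrying luciferase-tagged ATAD5 were given compound or DMSO vehicle and incubated 16 hr at 37C, 5% CO2. Luciferase activity was read after 30 min at room temperature with Amplite; a rise signals genotoxic stress.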

Assay [2] in a line: qHTS assay for small molecule agonists of the p53 signaling pathway - cell viability (AID 651633; calls by dose curve; note: nearly all actives have a fitted effect of over 30% in size; note: potency is the fitted concentration of half-maximal effect). The method, boiled down:
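Viability counter-read: CellTiter-Glo luminescence (30 min, room temperature) in the same p53RE-bla plates. These plates had been exposed to compounds for 16 h at 37 C.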

The nature of assay [3]: qHTS assay for small molecules that induce genotoxicity in human embryonic kidney cells expressing luciferase-tagged ATAD5 - cell viability (AID 651634; calls by dose curve; note: nearly all actives have a fitted effect of over 25% in size; note: potency is the fitted concentration of half-maximal effect). The essentials:
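HEK293T cells carrying luciferase-tagged ATAD5, 2,000 cells/well, exposed to compound for 15.5 hr at 37C. Viability read as live-cell protease activity by CellTiter-Fluor fluorescence after 30 min at 37C.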

Assay [4] is described as follows: qHTS assay for small molecule disruptors of the mitochondrial membrane potential - cell viability (AID 720634; calls by dose curve;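 note: human HepG2 liver cancer cells; nearly all actives have a fitted effect of over 20% in size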). The essentials:
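HepG2 cells, 2,000 per well, attached overnight, then treated 1 hr at 37 C, 5% CO2. Viability read as ATP by CellTiter-Glo luminescence after 30 min at room temperature. Read in the same wells as the m-MPI membrane-potential dye assay.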
(In general: In qHTS, concentration-response curves come from the screen itself.)

A short description of assay [5]: qHTS assay for small molecule disruptors of the mitochondrial membrane potential (AID 720635). Note: potency is the fitted concentration of half-maximal effect. The essentials: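 Mitochondrial membrane potential tracked with Mito-MPS dye, red aggregates (ex 540/em 590 nm) against green monomers (ex 490/em 535 nm). Compound treatment 1 hr at 37C, dye 30 min in HepG2.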
Assay [6] can be described thus: qHTS assay to test for compound auto fluorescence at 535 nm (green) in HepG2 cells (AID 720675).
Assay [7] can be described thus: qHTS assay to test for compound auto fluorescence at 460 nm (blue) in HEK293 cells (AID 720678). The method, boiled down: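 Triamterene serves as the blue fluorophore standard. Compound signal at 405/460 nm is read in HEK293 wells (2,000 cells, 10% dialyzed FBS) after overnight treatment at 37C.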
Assay [8] is described as follows: qHTS assay to test for compound auto fluorescence at 590 nm (red) in HEK293 cells (AID 720679). The method, boiled down: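 We plated HEK293 cells in 10% dialyzed FBS medium, let them adhere for 4-5 hr, then added 23 nL compound. Overnight at 37C and 5% CO2 preceded fluorescence measurement at 540/590nm.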
Assay [9] in a line: qHTS assay to test for compound auto fluorescence at 535 nm (green) in HEK293 cells (AID 720680).
The nature of assay [10]: qHTS assay to test for compound auto fluorescence at 460 nm (blue) in HEK293 cell free culture (AID 720681). The method, boiled down:
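Blue fluorescence (Ex 405/Em 460 nm, triamterene-equivalent) was read immediately after pin transfer of compound or DMSO into medium (DMEM, 10% FBS) without cells.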

A short description of assay [11]: qHTS assay to test for compound auto fluorescence at 590 nm (red) in HEK293 cell free culture (AID 720683). The essentials:
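Red-channel autofluorescence of compounds in culture medium (DMEM, 10% FBS), no cells, measured at 540/590 nm. Rose Bengal sodium is the reference fluorophore for equivalence.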

A short description of assay [12]: qHTS assay to test for compound auto fluorescence at 590 nm (red) in HepG2 cell free culture (AID 720684). The essentials:
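Steps: dispense MEM/10% FBS medium, no cells; pin compound or DMSO vehicle; read red channel, Ex/Em 540/590 nm. Output given as Rose Bengal sodium equivalents.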

Assay [13] can be described thus: qHTS assay to test for compound auto fluorescence at 460 nm (blue) in HepG2 cell free culture (AID 720685). The essentials: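 Compound (23 nL) or DMSO pinned into cell-free MEM with 10% FBS; blue fluorescence read at 405/460 nm excitation/emission, expressed as auto-fluorescence equivalency to triamterene.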
Assay [14] in a line: qHTS assay to test for compound auto fluorescence at 535 nm (green) in HepG2 cell free culture (AID 720686).
Assay [15] is described as follows: qHTS assay to test for compound auto fluorescence at 460 nm (blue) in HepG2 cells (AID 720687). The essentials:
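Blue-channel autofluorescence (Ex/Em 405/460 nm, triamterene-equivalent) was measured after 1 hr compound exposure at 37 C, 5% CO2. Cells were HepG2, plated overnight at 37 C in MEM plus 10% FBS.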

Assay [16] deals with Glucocorticoid receptor (Homo sapiens) (UniProt P04150). Put plainly: qHTS assay to identify small molecule agonists of the glucocorticoid receptor (GR) signaling pathway (AID 720691; active = well fitted activation curve with a large enough effect in the signal ratio in the repeat runs, not every such curve was filed as active; inconclusive = weak or mixed curves, or effect the other way; inactive = no such curve, though single readings can be large or run the other way; the % refers to the signal ratio; note: potency is the fitted concentration of half-maximal effect). The following applies: GR-bla HeLa, beta-lactamase reporter ratio, 18 h; activation: at 62.4 µM (top of the series) unless noted. The method, boiled down: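 GR-bla HeLa cells carrying a GRE-driven beta-lactamase reporter, exposed to compounds for 18 h at 37 C. Reporter activation read as fluorescence after 2 h with LiveBLAzer B/G FRET substrate at room temperature.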

The nature of assay [17]: qHTS assay to test for compound auto fluorescence at 590 nm (red) in HepG2 cells (AID 720674). The method, boiled down:
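Red autofluorescence (Ex/Em 540/590 nm, Rose Bengal sodium equivalents) was measured in HepG2 cells, 2,000 per well in MEM plus 10% FBS, plated overnight at 37 C. Readings were taken 1 hr after adding 23 nL compound or DMSO, at 37 C and 5% CO2.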

A short description of assay [18]: qHTS assay to test for compound auto fluorescence at 535 nm (green) in HEK293 cell free culture (AID 720682). The method, boiled down:
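Steps: dispense DMEM/10% FBS into empty wells; pin in compound or DMSO; measure fluorescence at 485/535 nm. Values are fluorescein equivalents.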

Assay [19] is described as follows: qHTS assay for small molecule agonists of the p53 signaling pathway (AID 651631; calls by dose curve; note: potency is the fitted concentration of half-maximal effect; nearly all actives have a fitted effect of over 15% in size). The essentials: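 HCT-116 p53RE-bla reporter line, 16 h compound treatment at 37 °C, then fluorescence after 2 h with B/G FRET substrate.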
Assay [20] addresses Glucocorticoid receptor (Homo sapiens) (UniProt P04150). Put plainly: qHTS assay to identify small molecule antagonists of the glucocorticoid receptor (GR) signaling pathway (AID 720692; active = well fitted inhibition curve with a large enough effect in the signal ratio in the repeat runs, not every such curve was filed as active; inconclusive = weak or mixed curves, or effect the other way; inactive = no such curve, though single readings can be large or run the other way; the % refers to the signal ratio). The essentials: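 GR-bla HeLa cells carrying a GRE-driven beta-lactamase reporter received compound after 4 h plating, then dexamethasone (5 nM final). After 18 h at 37C, the FRET substrate was loaded for 2 h at room temperature and fluorescence read.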

Each structure is given as a SMILES string. Values without a mark were called inactive. Active and inactive are the calls of the source. Unless noted, calls come from the whole dose curve; as a rule, active = well fitted curve in the direction sought with a large enough effect in the repeat runs; inconclusive = weak or mixed curves; inactive = no such curve, though single readings can be large; an effect the other way counts as inactive or inconclusive.

Glucocorticoid receptor (Homo sapiens), sequence (P04150 whole entry, looked up): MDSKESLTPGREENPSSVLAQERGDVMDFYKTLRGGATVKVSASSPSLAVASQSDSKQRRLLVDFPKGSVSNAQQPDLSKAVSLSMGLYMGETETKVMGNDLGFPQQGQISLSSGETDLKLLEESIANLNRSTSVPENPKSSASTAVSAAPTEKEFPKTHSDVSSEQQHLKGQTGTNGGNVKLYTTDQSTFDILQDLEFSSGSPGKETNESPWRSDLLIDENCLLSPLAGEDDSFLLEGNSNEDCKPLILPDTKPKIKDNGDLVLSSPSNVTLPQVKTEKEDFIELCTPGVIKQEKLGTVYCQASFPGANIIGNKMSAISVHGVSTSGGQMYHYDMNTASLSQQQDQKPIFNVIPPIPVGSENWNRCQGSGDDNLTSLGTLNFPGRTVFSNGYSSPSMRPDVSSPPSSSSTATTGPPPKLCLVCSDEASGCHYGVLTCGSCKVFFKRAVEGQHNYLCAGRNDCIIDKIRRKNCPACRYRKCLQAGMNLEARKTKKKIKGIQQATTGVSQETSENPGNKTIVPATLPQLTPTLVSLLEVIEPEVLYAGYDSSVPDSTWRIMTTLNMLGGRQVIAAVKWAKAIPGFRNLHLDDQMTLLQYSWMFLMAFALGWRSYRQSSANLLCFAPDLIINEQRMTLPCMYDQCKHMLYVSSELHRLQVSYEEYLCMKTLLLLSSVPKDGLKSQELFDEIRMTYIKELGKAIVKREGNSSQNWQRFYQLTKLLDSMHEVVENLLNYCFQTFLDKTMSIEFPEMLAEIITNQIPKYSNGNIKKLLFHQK

For the compound `CCCCCCc1ccc(-c2ccc(C#N)cc2)cc1`, the Potency result in assay [1], in assay [2], in assay [3], in assay [4], in assay [6] and in [8] was “inactive” each time. In addition, the Potency entry in assay [11], in [12], in assay [14] and in [16] was “inactive” in each case. For the same compound, the Potency in assay [5] is 26.8 µM (active). The call in assay [7], in [9], in [10], in assay [13] and in [15] was inactive.
For the compound `CN1CCC(=C2c3ccccc3Sc3ccccc32)CC1`, the Potency entry in assay [1], in assay [4], in assay [17], in assay [6], in assay [8] and in assay [11] was “inactive” in each case. The Potency result in assay [12], in assay [14] and in assay [16] was “inactive” each time. For the same compound, the Potency is 29.8 µM (active) in [2] and 26.6 µM (active) in assay [3]. In addition, the outcome in [7], in [9], in assay [10], in assay [18], in assay [13] and in assay [15] was inactive.
For the compound `CCN(CC)CCNc1ccc(CNC=O)c2sc3ccc(OC)cc3c(=O)c12`, the Potency in assay [19] is 6.86 µM (active); in assay [3], 4.86 µM (active); in assay [16] it was 49 µM [inconclusive] (active). Further, the Potency result in [2], in [4], in [17], in assay [6], in [12] and in assay [14] was “inactive” in each case. In addition, the call in assay [7], in assay [9], in assay [18], in assay [13] and in [15] was inactive.
For the compound `CC(C)Nc1ccc(NC(C)C)c2c1C(=O)c1ccccc1C2=O`, the Potency entry in assay [1], in [2], in assay [17], in assay [6], in [11] and in assay [12] was “inactive” in each case. Also, the Potency result in assay [14], in assay [16] and in assay [20] was “inactive” throughout. Also, the Potency in assay [5] was 11.3 µM (active). The compound was classed as inactive in assay [7], in assay [9], in [10], in assay [18], in assay [13] and in assay [15].
With `CCOc1ccc(N=Nc2ccc(/C=C/c3ccc(N=Nc4ccc(OCC)cc4)cc3S(=O)(=O)O)c(S(=O)(=O)O)c2)cc1`, the Potency entry in [1], in assay [2], in assay [17], in [6], in assay [11] and in [12] was “inactive” in each case. Moreover, the Potency result in assay [14] and in assay [16] was “inactive” in each case. Also, the Potency in [3] is 42.6 µM (active). Also, the compound was classed as inactive in assay [7], in assay [9], in assay [18] and in assay [15].
As for `CCC(C)(C)CC`, the Potency entry in [1], in assay [2], in assay [3], in assay [4], in [17] and in [8] was “inactive” in each case. For the same compound, the Potency entry in assay [11], in assay [12], in assay [14] and in [16] was “inactive” throughout. The call in assay [7], in assay [9], in [10], in [13] and in [15] was inactive.
For the compound `O=C1C(O)=C(O)C(=O)C(O)=C1O`, the Potency result in assay [1], in assay [3], in [4], in [5], in assay [17] and in assay [6] was “inactive” throughout. Moreover, the Potency entry in [8], in assay [12], in assay [14] and in [16] was “inactive” in each case. For the same compound, the compound was called inactive in [7], in assay [9], in [10], in assay [18] and in assay [15].
In the case of `OC(C#CCN1CCCC1)(c1ccccc1)c1ccccc1`, the Potency result in [1], in [2], in assay [3], in assay [4], in [17] and in [6] was “inactive” throughout. Besides, the Potency result in assay [8], in assay [12], in [14] and in [16] was “inactive” each time. Moreover, the call in assay [7], in assay [9], in assay [10] and in [15] was inactive.
